# This is a sample that favours compounds with a hit; in the whole collection about 21% have one here.
# Pf growth 96h: inhibits malaria parasite growth, 96 h; actives 6.9% (n = 320,000); Potency, µM (doses to about 28.7 µM), inactives show at the top dose activity change, negative = inhibition, most hits filed as inhibitors; P. falciparum luciferase reporter growth, 96 h; further: potency means the concentration at half of the fitted maximal effect; on the % scale 0 is the no-effect control and ±100 the full control effect
#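 Infected RBCs, 2% Hct / 0.05% parasitemia final; luciferase-reporter P. falciparum; cpd 96 h, 37 C, 5% CO2; luciferase detection reagent; luminescence.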
# AMA1 RON2 block: disrupts binding of P. falciparum AMA1 to RON2; Potency, µM (series often up to 58.2 µM), for inactives: at the highest dose activity change, negative = inhibition, hits mostly inhibitors; AlphaScreen AMA1-biotinylated RON2 peptide binding; actives 0.2% (n = 360,000);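 further: potency means the concentration at half of the fitted maximal effect; 0% = vehicle wells and -100% = peptide control; nearly all actives have a fitted effect of over 45% in size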
#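 AMA1 (3D7) with his tag at 25 nM final met compounds first, then biotinylated RON2 peptide at 25 nM; detection used donor plus acceptor beads, 10 µg/mL apiece, read by AlphaScreen after 30 min at room temperature.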
# Cycloheximide cs: affects cycloheximide protein synthesis inhibition readout, counter-screen; cell reporter, cycloheximide protein synthesis inhibition counterscreen; max response, %; actives 12% (n = 300,000); AID 2314; in the data active means max response mostly above about 13%, no sharp cut-off; inactive means mostly below about 14%; further: read at 38.3 µM for the half of the compounds with a filed dose; 0% is about no effect
# Pf growth 48h: P. falciparum growth inhibition at 48 hours (one generation); actives 5.9% (n = 310,000); Potency, µM (titrated, usually from 28.7 µM), for the others: at the top dose activity change, negative = inhibition, actives largely listed as inhibitors; AID 504832; P. falciparum luciferase growth in erythrocytes, 48 h; further: potency means the concentration at half of the fitted maximal effect; on the % scale 0 is the no-effect control and ±100 the full control effect
#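 Compounds are pin-transferred into medium, infected erythrocytes (2% hematocrit, 0.1% parasitemia final) are added, and plates sit one parasite generation at 37 C in 5% CO2. Detection reagent is then added and luminescence measured.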
# HCV inhibitor: HCV inhibition. Huh7.5.1 HCVcc-Cre infection, luciferase reporter, 44 h. Potency, µM (doses to about 41.8 µM), without a hit: top-dose activity change, negative = inhibition, most hits filed as inhibitors. actives 3.4% (n = 340,000); further: potency means the concentration at half of the fitted maximal effect; on the % scale 0 is the no-effect control and ±100 the full control effect
#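 Compounds are dispensed onto cells plated 4 h earlier at 1,000 per well, with HCVcc-Cre virus (about 0.5 moi) added next. Following 44 h of culture, luminescent signal is measured for 15 sec after 15 min with substrate at room temperature.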
# Shiga inhibitor: inhibitors of Shiga toxin in Vero cells. actives 9.2% (n = 290,000). Vero cells, Shiga toxin protein synthesis inhibition reporter. inhibition, % at 38.7 µM. AID 2315; in the data active means inhibition mostly above about 28%, no sharp cut-off; inactive means mostly below about 43%; further: 0% is about no effect
# Starred values were filed as active, the others as inactive; ? = inconclusive; . = not tested or not shown; [ ] = dose if it differs, or a comment. Unless noted, the call rests on the fitted dose curve; in most records, active means well fitted curve in the direction sought with a large enough effect; inconclusive means small, poorly fitted or top-dose-only effect, or another doubt; inactive means no such curve, though single readings can be large; an effect the other way counts as inactive or inconclusive.
SMILES,Pf growth 96h,AMA1 RON2 block,Cycloheximide cs,Pf growth 48h,HCV inhibitor,Shiga inhibitor
C/C(=N\N1CCCCC1c1cccnc1)c1c(O)n(C2CCCCC2)c(=S)[nH]c1=O (configuration not stated),3.29µM*,17.3%,-4.2,9.28µM*,?,-7.3
Nc1nnnn1CC(=O)N/N=C/c1cccs1,26.4%,-27.2%,17.0*,3.7%,6.5%,25.2
CCCCOc1cccc(/C=N/NC(=O)c2csc(C)c2C)c1,0.0%,-2.5%,1.2,4.6%,-7.1%,10.2
O=C(c1cccs1)N1C[C@@H](O)[C@H](n2cc(-c3ccc(F)cc3)nn2)C[C@@H]1c1ccccc1,.,-0.9%,.,.,.,.
O=C1c2ccccc2NC(c2ccc(-c3cccc([N+](=O)[O-])c3)o2)N1O (configuration not stated),?,46.4%,1.0,?,-21.0%,-2.7
CC(C)(C)NC(=O)C(c1ccc(-c2ccccc2)cc1)N(C[C@H]1CC[C@@H]([C@@H]2CC[C@H](CO)O2)O1)C(=O)c1ccc(C(C)(C)C)cc1 (some centres not stated),.,-5.8%,.,.,?,.
O=C(CSc1nnc2c3c4c(sc3ncn12)CCCC4)NCc1ccco1,-9.9%,-7.7%,-0.7,1.7%,5.3%,-6.7
CCCN(Cc1nc2cc(Cl)ccc2c(=O)[nH]1)C(=O)c1ccc(S(=O)(=O)N2CCCC2)cc1,?,73.2%,.,?,-0.5%,.
CCNC(=O)CC1C(=O)N(c2ccc(F)cc2)C(=S)N1CCc1ccncc1 (configuration not stated),?,31.6µM*,12.9,13.1µM*,4.4%,-11.2
O=C(CCN1CCN(c2ccccc2)CC1)N/N=C/c1ccc([N+](=O)[O-])o1,10.4µM*,0.2%,1.7,?,?,-1.5
Cc1ccc2sc(N(CCCN(C)C)C(=O)c3ccc(S(=O)(=O)N(C)C4CCCCC4)cc3)nc2c1C,11.7µM*,?,.,10.4µM*,?,.
COc1ccc(S(=O)(=O)Nc2ccc3c(c2)C(=O)N([C@@H](C)CO)C[C@H](C)[C@H](CN(C)S(=O)(=O)c2ccc(F)cc2)O3)cc1,.,-0.9%,.,.,-2.5%,.
Cc1cccc(C2NC(=O)c3c(sc(C)c3C)N2)c1O (configuration not stated),2.1%,3.1%,5.4,28.1%,3.1%,14.7
COc1ccccc1N=Nc1ccc(O)c2ncccc12,1.9%,-72.6%,61.6*,2.94µM*,2.24µM*,90.3*
CSCCCN1CCCC(CO)(Cc2ccccc2F)C1 (configuration not stated),?,22.6%,-1.2,18.0%,5.3%,.
O=C(c1cccc(-c2ccccc2)c1)N1CC[C@@H](N2CCC(O)CC2)[C@H](O)C1,71.5%,3.9%,2.7,?,9.2%,13.6
COc1ccc(N2CCN(C3CCCN(C(=O)C4=C(C)OCCO4)C3)CC2)cc1 (configuration not stated),-20.4%,1.0%,-0.6,5.1%,24.5%,-5.2
CCCS(=O)(=O)NC(=O)C1(C)CCCN(C(=O)c2cc(OC)c(OC)c(OC)c2)C1 (configuration not stated),.,-0.7%,.,.,.,.
Nc1ccc(C(=O)Nc2nccs2)cc1,6.7%,20.6%,33.2*,338.2%,14.5%,125.3*
Cc1cc(-c2ccccc2)n2ncnc2n1,0.0%,-11.3%,-1.0,6.6%,-12.1%,-3.2
CCCN(C(=O)CSCc1ccccc1C)c1c(N)n(Cc2ccccc2)c(=O)[nH]c1=O,-4.3%,0.0%,.,?,-1.7%,.
Cc1ccc(Nc2nc(-c3c(C)nc4ncccn34)cs2)cc1,0.0%,-3.9%,-0.6,?,?,-5.4
CCn1c(=O)c([N+](=O)[O-])c(N2CCSCC2)c2ccccc21,?,-27.0%,-1.9,-15.1%,14.1µM*,-10.3
COc1cc(COCC(O)CN2CCN(CCN3C(=O)c4cccc5cccc(c45)C3=O)CC2)cc(OC)c1OC (configuration not stated),?,-22.8%,-3.1,?,3.55µM*,-1.2
O=c1c2c(-c3cccs3)csc2ncn1-c1ccc(Br)cc1,?,29.6%,0.8,?,?,15.5
SMILES,Pf growth 96h,AMA1 RON2 block,Cycloheximide cs,Pf growth 48h,HCV inhibitor,Shiga inhibitor
CCN1C(=O)[C@H]2[C@@H](c3ccc(OC)cc3)N[C@]3(CCCN(Cc4ccc(F)cc4)C3=O)[C@H]2C1=O,.,-12.6%,.,.,.,.
O=S(=O)(CCN1C=CC(C(F)(F)F)=NCC1)c1ccc(Cl)cc1Cl,7.8%,42.4%,-1.9,-15.0%,3.0%,-10.4
CCCCn1c(N)c(N(CC)C(=O)C2COc3ccccc3O2)c(=O)[nH]c1=O (configuration not stated),-8.1%,-8.4%,.,6.7%,11.4%[8.37 µM],.
O=C(Nc1ccc(S(=O)(=O)N2C[C@@H]3C[C@@H](C2)c2cccc(=O)n2C3)cc1)c1ccc(F)cc1,?,-1.5%,.,3.4%,?,.
CCN1CCN(c2nc(C)nc3c2sc(=S)n3C)CC1,3.7µM*,-7.8%,-2.9,-28.8%,?,-7.1
CCCCNC(=S)N(C)/N=C/c1sc(N2CCCCC2)nc1-c1cccs1,11.7µM*,.,-1.8,10.4µM*,-12.6%,4.0
Cc1ccc(S(=O)(=O)NCC(=O)NCC(=O)OCc2c(F)cccc2Cl)cc1,-7.7%,3.9%,13.1*,?,-15.4%,49.2
COc1cc(C(=O)Nc2ccc(S(=O)(=O)N3CCCCC3)cc2)ccc1OCC(=O)N1CCOCC1,.,8.9%[11.6 µM],.,.,0.4%,.
C/C(=N/OC(=O)c1ccc(C)cc1)c1cccs1,75.8%,0.0%,32.9*,89.9%,9.4%,123.0*
O=C(Oc1ccc2c(c1)OCC2=O)c1ccc(Cl)cc1,41.8%,2.8%,22.0,?,2.6%,50.0*
COc1cc(C(=O)Nc2ccc(Cl)c(C(F)(F)F)c2)cc(OC)c1OC,-8.7%,-7.0%,4.8,13.1µM*,14.1µM*,9.1
COc1ccc(CNC(=O)CCn2c(C)csc2=O)cc1,32.8%,3.8%,.,0.0%,19.4%,.
N#Cc1ccc(C(=O)Nc2ccc([N+](=O)[O-])cc2)c(F)c1,23.5%,-8.8%,7.8,35.4%,-7.5%,52.0*
CCOC(=O)CSc1nc(N)c(C#N)cc1C#N,36.7%,-4.4%,22.9,33.6%,8.8%,41.9*
O=C(O)c1cccc(N2C(=O)c3ccc(Oc4ccc(Cl)cc4)cc3C2=O)c1,9.0%,-2.6%,19.6*,-4.0%,14.3%,25.9
Cc1ccc(N=C2SC(C(=O)O)CC(=O)N2C)cc1C (configuration not stated),11.7µM*,-10.9%,-3.0,38.6%,8.7%,-8.8
CCc1cccc(C)c1NC(=O)c1ccc(CN2CCc3ccccc3C2)cc1,1.47µM*,-11.1%,-1.8,4.65µM*,?,-4.8
O=C(Nc1ccc(N2CCOCC2)cc1)c1ccncc1,?,1.5%,13.6*,56.7%,10.4%,32.3*
CCCCCCCCCCCCCCCC(=O)OC[C@@H](COP(=O)([O-])OCC[N+](C)(C)C)OC(=O)CCCCCCCCCCCCCCC,.,.,7.0,.,.,-5.8
COC(=O)c1ccc(CSc2nc3c(c(=O)n2-c2ccccc2)SCC3)o1,?,-14.1%,7.2,10.4µM*,?,9.5

# High-throughput results deposited in PubChem BioAssay by National Center for Advancing Translational Sciences (NCATS).
